Consider 32 compounds from PubChem BioAssay (EPA / NIEHS).

Read-out in experiment [1]: sulfotransferase (SULT2A), SULT2A1 (gene 6822)
The experiment in a line: CLD_SULT2A_6hr: CellzDirect (CLD) Gene Expression Assay for sulfotransferase (SULT2A) at 6 hours (AID 2283669).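 Also: hits raise transcript level above the DMSO vehicle baseline.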 A digest of the protocol:
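Primary human hepatocytes from two donor preparations were dosed daily with chemicals or 0.2% DMSO and harvested at 6 h. Transcript induction read by qNPA chemiluminescence, fitted for gain of signal relative to DMSO; morphology-based cytotoxicity annotated.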

The nature of experiment [2]: CLD_ACTIN_24hr: CellzDirect (CLD) Gene Expression Assay for Baseline Control (Actin) at 24 hours (AID 2283670). A digest of the protocol: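 Primary human hepatocytes dosed over multiple concentrations with 0.2% DMSO vehicle; actin mRNA measured at 24 h by qNPA chemiluminescence. Background control endpoint, fitted as gain of signal versus DMSO.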
Read-out in experiment [3]: glucuronosyltransferase (UGT1A1), UGT1A1 (gene 54658)
In words: CLD_UGT1A1_6hr: CellzDirect (CLD) Gene Expression Assay for glucuronosyltransferase (UGT1A1) at 6 hours (AID 2283672). A digest of the protocol:
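Primary human hepatocytes from two donor preparations, dosed with fresh solutions in 0.2% DMSO, harvested at 6 h. UGT1A1 mRNA measured by qNPA chemiluminescence; induction fitted upward versus DMSO.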

Experiment [4] in a line: CLD_ACTIN_6hr: CellzDirect (CLD) Gene Expression Assay for Baseline Control (Actin) at 6 hours (AID 2283676).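 Also: active means increased actin mRNA relative to DMSO vehicle.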 A digest of the protocol: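 Primary human hepatocytes dosed with fresh chemical solutions (vehicle 0.2% DMSO), harvested at 6 h. Actin mRNA quantified by quantitative nuclease protection assay with chemiluminescent read-out, as background control relative to DMSO.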

Experiment [5] in a line: CCTE_Padilla_ZF_144hpf_TERATOSCORE: (Legacy) CCTE's 144 Hour Post-fertilization zebrafish Assay Teratoscore, Padilla Lab (AID 2283679; active = hit-call score of the fitted dose curve at least 0.9, where 1 is the maximum; inactive = score below 0.9;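 as to AC50: zebrafish embryos with chorions exposed by immersion from 6-8 hpf to 5 dpf with daily renewal; teratogenicity score from eye scoring of death hatching and malformations at 144 hpf; higher score means more developmental defects relative to DMSO baseline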). A digest of the protocol: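 Larvae scored by eye at 144 hpf for death, hatching and malformations after a day in clean Hanks'. Before that, daily-renewed exposure at 80 uM (0.4% DMSO, 26C) from roughly 6-8 hpf through 5 dpf, 4 embryos per chemical.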

Read-out in experiment [6]: Cytochrome P450 3A4 (Homo sapiens) (UniProt P08684)
In words: CLD_CYP3A4_6hr: CellzDirect (CLD) Gene Expression Assay for xenobiotic metabolism (CYP3A4) at 6 hours (AID 2283680). A digest of the protocol: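 Primary human hepatocytes (two donor preparations) dosed; CYP3A4 mRNA harvested at 6 h and quantified by qNPA chemiluminescence. Gain of signal fitted against 0.2% DMSO vehicle; cytotoxicity flagged by phase-contrast morphology.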

Read-out in experiment [7]: xenobiotic metabolism (CYP1A1), CYP1A1 (gene 1543)
In words: CLD_CYP1A1_24hr: CellzDirect (CLD) Gene Expression Assay for xenobiotic metabolism (CYP1A1) at 24 hours (AID 2283673).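 Also: CYP1A1 mRNA level by quantitative nuclease protection with chemiluminescence.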 A digest of the protocol:
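Primary human hepatocytes dosed daily with fresh solutions in 0.2% DMSO vehicle. mRNA measured at 24 h by quantitative nuclease protection assay with chemiluminescence; gain-of-signal fit versus DMSO, with morphology-based cytotoxicity flags.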

Read-out in experiment [8]: Cytochrome P450 2B6 (Homo sapiens) (UniProt P20813)
The experiment in a line: CLD_CYP2B6_6hr: CellzDirect (CLD) Gene Expression Assay for xenobiotic metabolism (CYP2B6) at 6 hours (AID 2283677).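 Also: actives raise CYP2B6 transcript above DMSO baseline so AC50 marks an inducer.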 A digest of the protocol: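 Primary human hepatocytes dosed with chemicals at multiple concentrations, vehicle 0.2% DMSO; CYP2B6 mRNA induction measured 6 h after dosing by quantitative nuclease protection assay with chemiluminescence, gain of signal fitted relative to DMSO.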

Read-out in experiment [9]: Cytochrome P450 (CYP24A1_1), CYP24A1 (gene 1591)
The experiment in a line: LTEA_HepaRG_CYP24A1_1: Life Technologies and Expression Analysis (LTEA) Assay for Cytochrome P450 (CYP24A1_1) using HepaRG (AID 2283671; active = hit-call score of the fitted dose curve at least 0.9, where 1 is the maximum; inactive = score below 0.9). To be noted: mRNA level, 48 h; actives raise or lower the signal. A digest of the protocol:
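HepaRG, 48 h exposure, 8-pt half-log series from 100 uM in 0.5% DMSO, duplicates. Readout: TaqMan qRT-PCR of CYP24A1 mRNA, housekeeping-normalized (ACTB/GAPDH/POLR2A). Bidirectional curve fit vs DMSO baseline.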

The structures appear in SMILES notation. Records with an inconclusive call do not appear. Calls of active or inactive are those of the source. The calls were made as follows, unless noted: active = hit-call score of the fitted dose curve at least 0.9, where 1 is the maximum; inconclusive = response in the unintended direction; inactive = score below 0.9.

Chain of Cytochrome P450 3A4 (Homo sapiens) (P08684 whole entry, looked up): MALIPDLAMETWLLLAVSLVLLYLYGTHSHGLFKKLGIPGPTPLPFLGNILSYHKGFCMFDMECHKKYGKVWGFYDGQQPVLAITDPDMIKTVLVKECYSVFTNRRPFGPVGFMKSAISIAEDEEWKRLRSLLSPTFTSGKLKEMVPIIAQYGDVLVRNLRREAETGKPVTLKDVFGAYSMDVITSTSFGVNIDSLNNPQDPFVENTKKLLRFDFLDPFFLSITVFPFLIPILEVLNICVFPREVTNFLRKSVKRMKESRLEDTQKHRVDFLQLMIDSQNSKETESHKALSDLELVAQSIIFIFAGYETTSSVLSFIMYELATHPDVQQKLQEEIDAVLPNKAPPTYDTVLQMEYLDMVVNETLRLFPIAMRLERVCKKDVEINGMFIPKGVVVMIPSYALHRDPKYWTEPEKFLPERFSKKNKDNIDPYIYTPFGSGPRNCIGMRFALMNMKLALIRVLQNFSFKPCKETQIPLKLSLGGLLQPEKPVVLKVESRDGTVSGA

Consider `Cc1cnc(C2=NC(C)(C(C)C)C(=O)N2)c(C(=O)O)c1` (stereo not given), for which the outcome in experiment [1], in experiment [2], in [3], in experiment [4], in [5] and in experiment [6] was inactive.
In the case of `CNC(=O)Oc1cccc2ccccc12`, the compound was called inactive in [1], in [3] and in [4]. The AC50 (usually the concentration giving half of the maximal activity seen) in experiment [7] is 8.24 µM (active); in experiment [5] it was 60.8 µM (active).
As to `CCNP(=S)(OC)O/C(C)=C/C(=O)OC(C)C` (stereo not given), the compound was called inactive in experiment [1], in [3] and in experiment [4]. The AC50 was 3.93 µM (active) in [7], 40.6 µM (active) in [5] and 1.9 µM (active) in experiment [6].
In the case of `COC(=O)NS(=O)(=O)c1ccc(N)cc1`, the outcome in [1], in experiment [4], in experiment [5] and in experiment [6] was inactive. Moreover, the AC50 is 20 µM (active) in experiment [3] and 0.00106 µM (active) in [7].
With `CCSC(=O)N1CCCCCC1`, the call in experiment [1], in [2], in [3], in experiment [7], in experiment [4] and in experiment [5] was inactive. Besides, in experiment [6], the compound was classed as inactive.
With `CCCN(CC)CC1COC2(CCC(C(C)(C)C)CC2)O1` (stereo not given), the result in [1], in experiment [2], in experiment [3] and in experiment [6] was inactive. The AC50 in experiment [7] was 0.376 µM (active); in [5], 62.9 µM (active).
In the case of `COCC(C)N(C(=O)CCl)c1c(C)csc1C` (stereo not given), the compound was classed as inactive in [1], in [3], in experiment [7], in [4] and in experiment [6]. In addition, the figures for the AC50 in experiment [8] and in [5] were 6.94 µM (active) and 60.8 µM (active), respectively.
On to `CN=C=S`, for which the compound was called inactive in experiment [1], in experiment [9], in experiment [3], in experiment [7] and in experiment [4]. In addition, in experiment [5], the AC50 was 2.93 µM (active).
`O=P(O)(O)CCCl`: the compound was called inactive in experiment [1], in experiment [2], in experiment [3], in experiment [4] and in experiment [5].
As for `CC1(C)C(C=C(Cl)Cl)C1C(=O)OC(C#N)c1cccc(Oc2ccccc2)c1` (stereo not given), the compound was classed as inactive in experiment [1], in experiment [3] and in [4]. For the same compound, the AC50 in experiment [7] is 8.15 µM (active); in experiment [5] it was 0.284 µM (active).
For `CCC(C)n1c(=O)[nH]c(C)c(Br)c1=O` (stereo not given), the compound was called inactive in experiment [1], in experiment [9], in experiment [3] and in [5]. The values for the AC50 in [7] and in experiment [8] were 5.45 µM (active) and 3.08 µM (active), respectively.
For the compound `CCOc1nc(C(Cl)(Cl)Cl)ns1`, the result in experiment [1], in experiment [2], in experiment [3], in [7], in experiment [4] and in experiment [5] was inactive. Besides, in experiment [6], the outcome was inactive.
`CC1(C)CON(Cc2ccccc2Cl)C1=O`: the compound was classed as inactive in [1], in experiment [2], in experiment [3], in [7], in experiment [4] and in experiment [5]. In addition, the AC50 in experiment [8] is 3.31 µM (active); in experiment [6], 1.89 µM (active).
For the compound `COP(=S)(OC)Oc1ccc([N+](=O)[O-])c(C)c1`, the compound was classed as inactive in [1], in experiment [3], in [4] and in experiment [6]. In addition, the AC50 in [7] is 3.97 µM (active); in experiment [8] it was 1.46 µM (active); in experiment [5], 50 µM (active).
Consider `COc1ccc(-c2ccccc2)cc1NNC(=O)OC(C)C`, for which the outcome in [1], in experiment [2], in experiment [3], in [4] and in [6] was inactive. Moreover, the AC50 was 14.1 µM (active) in [7] and 17.8 µM (active) in experiment [5].
As for `COC(=O)c1c(C(F)F)nc(C(F)(F)F)c(C2=NCCS2)c1CC(C)C`, the compound was called inactive in experiment [1], in experiment [3], in [4] and in experiment [6]. The figures for the AC50 in experiment [7] and in experiment [5] were 36.1 µM (active) and 51.4 µM (active), respectively.
Consider `Cn1c(-c2ccccc2)cc(-c2ccccc2)[n+]1C`, for which the outcome in [1], in [2], in experiment [4] and in [5] was inactive. For the same compound, the concentration at half-maximal activity (AC50) in experiment [7] was 0.158 µM (active).
On to `COP(=O)(OC)O/C(C)=C/C(=O)N(C)C`, for which the compound was called inactive in [1], in [2], in [3], in experiment [7], in experiment [4] and in experiment [8]. For the same compound, in [5], the compound was called inactive.
For the compound `CCOP(=S)(OCC)Oc1nc(Cl)n(C(C)C)n1`, the result in experiment [1], in experiment [9] and in experiment [3] was inactive. In addition, the figures for the AC50 in experiment [7], in [5] and in experiment [6] were 2.18 µM (active), 57.2 µM (active) and 0.466 µM (active), respectively.
`CS(=O)(=O)c1ccc(C(=O)C2C(=O)CCCC2=O)c([N+](=O)[O-])c1`: the call in [1], in [2], in experiment [7], in experiment [4] and in experiment [6] was inactive. The AC50 in [5] is 14.4 µM (active).
As to `O=C(Nc1ccccc1-c1ccc(Cl)cc1)c1cccnc1Cl`, the result in experiment [1], in experiment [3] and in experiment [4] was inactive. Besides, the values for the AC50 in [7], in experiment [8] and in experiment [5] were 5.36 µM (active), 0.504 µM (active) and 3.12 µM (active), respectively.
`CS(=O)(=O)c1cc(C(F)(F)F)ccc1C(=O)c1cnoc1C1CC1`: the call in [1], in experiment [3], in [7], in experiment [4] and in [5] was inactive.
For the compound `O=C(O)c1c(Cl)ccc2cc(Cl)cnc12`, the outcome in experiment [1], in experiment [2], in [3], in experiment [7], in experiment [8] and in [5] was inactive. Further, the compound was called inactive in experiment [6].
`Clc1cccc(C(Cl)(Cl)Cl)n1`: the call in experiment [1], in [2], in experiment [3], in experiment [4], in [5] and in experiment [6] was inactive. The AC50 in [7] was 3.97 µM (active).
Regarding `CCCCOCN(C(=O)CCl)c1c(CC)cccc1CC`, the AC50 in [1] is 4.32 µM (active); in experiment [7], 6.4 µM (active); in experiment [8] it was 2.29 µM (active); in experiment [5] it was 5.42 µM (active). For the same compound, the compound was called inactive in experiment [3], in experiment [4] and in experiment [6].
Consider `C=C(C)CN(CC)c1c([N+](=O)[O-])cc(C(F)(F)F)cc1[N+](=O)[O-]`, for which the result in experiment [1], in experiment [3], in [4] and in experiment [5] was inactive. In addition, the half-maximal activity concentration (AC50) in experiment [7] is 20 µM (active).
Consider `CC(C)NC(=O)N1CC(=O)N(c2cc(Cl)cc(Cl)c2)C1=O`, for which the compound was classed as inactive in experiment [1], in [3], in [4] and in [6]. The AC50 is 20 µM (active) in experiment [7] and 74.4 µM (active) in experiment [5].
`COP(=S)(OC)SCn1nnc2ccccc2c1=O`: the result in experiment [1] and in experiment [4] was inactive. In addition, the AC50 was 1.73 µM (active) in experiment [3]; 3.65 µM (active) in experiment [7]; 0.448 µM (active) in [8]; 15.2 µM (active) in experiment [5]; 0.975 µM (active) in [6].
For `N#CN=C1SCCN1Cc1ccc(Cl)nc1`, the compound was called inactive in experiment [1], in experiment [2], in experiment [3], in [7], in experiment [8] and in [5]. Further, the compound was called inactive in [6].
On to `CCCCC(C#N)(Cn1cncn1)c1ccc(Cl)cc1` (stereo not given), for which the call in experiment [1], in experiment [9], in [3] and in experiment [4] was inactive. Further, the AC50 is 35.3 µM (active) in experiment [7], 62.6 µM (active) in experiment [5] and 2.99 µM (active) in [6].
Regarding `CCOP(=O)(OCC)Oc1nc(Cl)c(Cl)cc1Cl`, the compound was called inactive in experiment [1], in experiment [3], in experiment [7] and in experiment [4]. For the same compound, the results for the AC50 in [5] and in [6] were 0.485 µM (active) and 9.77 µM (active), respectively.
Turning to `CC1(C)C(C(=O)OC(C#N)c2cccc(Oc3ccccc3)c2)C1(C)C` (stereo not given), the outcome in [1], in experiment [3], in experiment [7] and in experiment [4] was inactive. For the same compound, the AC50 is 1.44 µM (active) in experiment [5] and 3.71 µM (active) in experiment [6].
